# Experimental data taken from PubChem BioAssay (NCATS).
# Results filed as inconclusive are left out. A call without a number means that no potency is given here. More than one record can exist for a structure, and the calls need not agree. Active and inactive are the calls of the source. Unless noted, calls follow the shape of the dose curve; as a rule, active = well fitted curve in the direction sought with a large enough effect; inconclusive = small, poorly fitted or top-dose-only effect, or another doubt; inactive = no such curve, though single readings can be large; an effect the other way counts as inactive or inconclusive.
# Key:
# [1] = target: Thioredoxin reductase 1, cytoplasmic (Rattus norvegicus) (UniProt O89049); experiment: qHTS Assay for Substrates of Mammalian Selenoprotein Thioredoxin Reductase 1 (TrxR1) (AID 488772);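 also: NADPH fluorescence in the first read after selenite addition and not the 8 min delta; series mostly up to about 57 µM; a drop in NADPH fluorescence below the no-compound background marks a TrxR1 substrate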
# Chain of Thioredoxin reductase 1, cytoplasmic (Rattus norvegicus) (O89049 whole entry, looked up): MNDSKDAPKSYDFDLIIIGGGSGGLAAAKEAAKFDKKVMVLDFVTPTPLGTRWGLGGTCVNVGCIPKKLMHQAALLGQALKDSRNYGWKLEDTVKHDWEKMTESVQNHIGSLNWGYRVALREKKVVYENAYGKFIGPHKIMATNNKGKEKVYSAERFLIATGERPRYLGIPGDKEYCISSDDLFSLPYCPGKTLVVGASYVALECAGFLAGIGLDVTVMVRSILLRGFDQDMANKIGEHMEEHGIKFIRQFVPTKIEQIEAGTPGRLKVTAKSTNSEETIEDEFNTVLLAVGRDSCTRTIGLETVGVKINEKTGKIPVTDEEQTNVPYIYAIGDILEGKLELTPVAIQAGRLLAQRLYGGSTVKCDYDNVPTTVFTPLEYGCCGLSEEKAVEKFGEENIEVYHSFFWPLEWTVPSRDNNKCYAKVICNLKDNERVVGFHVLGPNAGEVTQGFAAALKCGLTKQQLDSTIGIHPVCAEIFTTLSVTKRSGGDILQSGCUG
# Method in brief: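 Quantitative HTS in Tris-HCl buffer at pH 7.5 with EDTA and Tween-20, using rat TrxR1, 400 uM NADPH and 400 uM selenite (final). A fall in initial NADPH fluorescence relative to background marked substrate behaviour.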
# [2] = target: Thioredoxin reductase 1, cytoplasmic (Rattus norvegicus) (UniProt O89049); experiment: qHTS Assay for Inhibitors of Mammalian Selenoprotein Thioredoxin Reductase 1 (TrxR1) (AID 488773); conditions: Potency: inhibition; also: nearly all actives have a fitted effect of over 40% in size; also: potency is read from the fitted curve at half-maximal effect
# Method in brief: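 Steps: enzyme (90 nM) plus NADPH (400 uM final), 5 min at ~22 deg C; compound added, 15 min; selenite (400 uM final) added; fluorescence followed for 8 min. Concentration-response curves derived from the normalized delta values.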
# [3] = target: Flap endonuclease 1 (Homo sapiens) (UniProt P39748); experiment: qHTS Validation Assay for the Inhibitors of Human Flap endonuclease 1 (FEN1) (AID 488816); also: potency is read from the fitted curve at half-maximal effect
# Method in brief: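 FEN1, dispensed as a 10 nM reagent, was preincubated with pin-transferred compounds for 15 min at room temperature before substrate was added (50 nM final). Plates were read at 0 and 15 min, and a four-parameter Hill equation was fitted to the concentration-response data.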
# [4] = target: M-phase phosphoprotein 8 (Homo sapiens) (UniProt Q99549); experiment: qHTS Validation Assay for Inhibitors for MPP8 Chromodomain Interactions with Methylated Histone Tails (AID 488949); also: nearly all actives have a fitted effect of over 55% in size; also: potency is read from the fitted curve at half-maximal effect
# Method in brief: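 50 nM MPP8 + 50 nM b-H3K9me3 peptide, PBS pH 7.4/0.01% Tween-20, 30 min RT; + cpd 30 min RT; + AlphaScreen donor/Ni-chelate acceptor beads 10 ug/mL final, 30 min dark; luminescence read.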
# [5] = target: Chromobox protein homolog 1 (Homo sapiens) (UniProt P83916); experiment: qHTS Validation Assay for Inhibitors of HP1-beta Chromodomain Interactions with Methylated Histone Tails (AID 488953); also: nearly all actives have a fitted effect of over 50% in size; also: potency is read from the fitted curve at half-maximal effect
# Method in brief: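 HP1-beta (50 nM) was preincubated 30 min at room temperature with biotinylated H3(1-18)K9me3 peptide (50 nM) in PBS pH 7.4, 0.01% Tween-20, then with compounds 30 min. AlphaScreen signal was read after streptavidin donor/nickel chelate acceptor beads (10 ug/mL final).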
# [6] = target: Methanococcus maripaludis chaperonin (MmCpn) (UniProt Q6LX38); experiment: High-Throughput Screening for Modulators of Cytosolic Chaperonin Activity: MmCpn Primary Screen (AID 488978);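 also: 50 nM MmCpn enzyme hydrolysing 30 µM ATP at 37 °C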
# Chain of Methanococcus maripaludis chaperonin (MmCpn) (Q6LX38 1-543): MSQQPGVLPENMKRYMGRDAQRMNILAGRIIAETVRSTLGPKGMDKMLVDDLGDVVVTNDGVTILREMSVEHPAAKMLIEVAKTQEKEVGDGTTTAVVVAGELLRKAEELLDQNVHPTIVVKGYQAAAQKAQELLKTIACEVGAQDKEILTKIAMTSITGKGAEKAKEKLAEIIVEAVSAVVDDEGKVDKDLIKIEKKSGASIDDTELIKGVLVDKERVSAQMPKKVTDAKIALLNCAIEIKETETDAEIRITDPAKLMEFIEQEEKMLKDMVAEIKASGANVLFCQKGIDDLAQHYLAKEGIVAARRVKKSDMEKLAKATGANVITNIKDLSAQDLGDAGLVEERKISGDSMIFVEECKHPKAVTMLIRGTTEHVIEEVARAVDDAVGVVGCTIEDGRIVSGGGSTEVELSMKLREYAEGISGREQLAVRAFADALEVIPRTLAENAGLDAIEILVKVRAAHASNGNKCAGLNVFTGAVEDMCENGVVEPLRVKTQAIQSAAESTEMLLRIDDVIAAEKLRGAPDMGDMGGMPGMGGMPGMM
# Method in brief: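 Steps: chaperonin 50 nM final; add compound, 5 min RT; start with ATP, 30 uM final; hold 10 min at 37C; add ADP Transcreener HTRF reagent, 5 min; read ex 320, em 590 and 665 nm.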
# [7] = target: Transient receptor potential cation channel subfamily V member 1 (Homo sapiens) (UniProt Q8NER1); experiment: HTS Assay for Compounds that Act as Enhancers of the Vanilloid Receptor 1 (AID 488979)
# Chain of Transient receptor potential cation channel subfamily V member 1 (Homo sapiens) (Q8NER1 whole entry, looked up): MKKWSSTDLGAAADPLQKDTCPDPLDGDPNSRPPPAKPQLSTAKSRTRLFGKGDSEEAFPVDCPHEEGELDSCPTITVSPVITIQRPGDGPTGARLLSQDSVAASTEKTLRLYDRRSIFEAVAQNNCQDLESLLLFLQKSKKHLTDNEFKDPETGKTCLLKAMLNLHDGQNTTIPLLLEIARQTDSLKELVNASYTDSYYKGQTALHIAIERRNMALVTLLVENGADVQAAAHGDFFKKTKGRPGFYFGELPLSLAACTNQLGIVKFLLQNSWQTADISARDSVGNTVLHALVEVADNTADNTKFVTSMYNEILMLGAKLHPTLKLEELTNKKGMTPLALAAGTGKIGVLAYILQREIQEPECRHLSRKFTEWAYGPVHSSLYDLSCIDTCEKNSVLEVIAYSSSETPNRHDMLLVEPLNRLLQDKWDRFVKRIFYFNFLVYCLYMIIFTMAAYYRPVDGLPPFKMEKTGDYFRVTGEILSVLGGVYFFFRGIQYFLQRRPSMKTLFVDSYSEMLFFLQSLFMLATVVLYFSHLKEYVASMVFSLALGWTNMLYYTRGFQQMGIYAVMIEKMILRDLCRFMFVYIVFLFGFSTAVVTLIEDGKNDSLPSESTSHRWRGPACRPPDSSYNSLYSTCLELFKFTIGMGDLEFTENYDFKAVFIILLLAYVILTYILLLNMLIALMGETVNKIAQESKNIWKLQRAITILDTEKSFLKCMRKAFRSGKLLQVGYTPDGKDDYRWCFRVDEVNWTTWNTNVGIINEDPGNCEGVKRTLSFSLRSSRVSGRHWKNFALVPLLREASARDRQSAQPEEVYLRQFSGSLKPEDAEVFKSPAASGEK
# Method in brief: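 TRPV1-expressing cells loaded with Fluo-8 calcium dye; compounds added and calcium influx read kinetically for 3 min (agonist phase), then capsaicin at EC20 added and read 2 min more for enhancement. Fluorescence ex 480/em 520 nm.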
# [8] = target: Thyrotropin receptor (Homo sapiens) (UniProt P16473); experiment: qHTS Assay for Antagonists of the Thyroid Stimulating Hormone Receptor (AID 488980); also: series mostly up to about 58 µM
# Chain of Thyrotropin receptor (Homo sapiens) (P16473 whole entry, looked up): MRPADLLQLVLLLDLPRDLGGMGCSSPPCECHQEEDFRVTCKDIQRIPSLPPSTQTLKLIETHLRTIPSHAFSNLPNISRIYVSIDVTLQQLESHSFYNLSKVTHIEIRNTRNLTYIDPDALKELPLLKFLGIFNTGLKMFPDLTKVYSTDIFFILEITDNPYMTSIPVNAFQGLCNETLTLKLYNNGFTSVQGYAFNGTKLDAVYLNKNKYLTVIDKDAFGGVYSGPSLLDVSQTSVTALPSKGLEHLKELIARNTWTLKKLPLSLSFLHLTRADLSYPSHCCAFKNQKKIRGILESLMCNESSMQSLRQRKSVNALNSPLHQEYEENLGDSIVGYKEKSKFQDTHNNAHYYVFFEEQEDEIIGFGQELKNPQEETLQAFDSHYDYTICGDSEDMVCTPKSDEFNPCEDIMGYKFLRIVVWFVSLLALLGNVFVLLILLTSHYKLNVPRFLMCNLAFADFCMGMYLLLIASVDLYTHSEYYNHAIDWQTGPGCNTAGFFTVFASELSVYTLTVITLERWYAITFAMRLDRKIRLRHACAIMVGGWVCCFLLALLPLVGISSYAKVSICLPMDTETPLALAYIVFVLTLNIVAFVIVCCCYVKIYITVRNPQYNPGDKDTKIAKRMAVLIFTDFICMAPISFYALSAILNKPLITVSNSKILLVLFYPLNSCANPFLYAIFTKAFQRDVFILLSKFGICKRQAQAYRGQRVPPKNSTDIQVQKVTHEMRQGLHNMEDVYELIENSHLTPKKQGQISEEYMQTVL
# Method in brief: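 Readout is cAMP by HTRF competition between cellular cAMP and cAMP-d2 for a cryptate-labelled antibody. Antagonism was assessed in TSHR-transfected HEK293 cells stimulated with 4 nM TSH (EC80, final) in the presence of RO 20-1724.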
# [9] = target: D(1A) dopamine receptor (Homo sapiens) (UniProt P21728); experiment: HTS Assay for Allosteric Agonists of the Human D1 Dopamine Receptor: Primary Screen for Agonists (AID 488981)
# Chain of D(1A) dopamine receptor (Homo sapiens) (P21728 whole entry, looked up): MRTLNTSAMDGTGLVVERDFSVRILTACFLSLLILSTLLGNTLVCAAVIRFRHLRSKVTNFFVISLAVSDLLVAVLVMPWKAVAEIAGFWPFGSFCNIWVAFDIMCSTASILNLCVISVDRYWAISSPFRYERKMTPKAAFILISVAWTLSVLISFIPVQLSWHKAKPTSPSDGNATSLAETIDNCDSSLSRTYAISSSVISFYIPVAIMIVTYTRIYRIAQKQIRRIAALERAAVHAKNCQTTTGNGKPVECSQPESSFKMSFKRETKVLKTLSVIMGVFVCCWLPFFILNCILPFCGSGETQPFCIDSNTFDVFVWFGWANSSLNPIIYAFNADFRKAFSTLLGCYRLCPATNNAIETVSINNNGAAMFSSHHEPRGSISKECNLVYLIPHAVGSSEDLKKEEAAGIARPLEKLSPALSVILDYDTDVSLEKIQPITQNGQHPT
# Method in brief: (§1)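 Tetracycline-induced HEK293 T-REx cells force-coupled to calcium signalling were incubated overnight at 30 C and dye-loaded at room temperature. Calcium flux over 180 s after compound addition flagged agonists; a further 180 s read after EC20 dopamine flagged potentiators.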
# [10] = target: D(1A) dopamine receptor (Homo sapiens) (UniProt P21728); experiment: HTS Assay for Allosteric Agonists of the Human D1 Dopamine Receptor: Primary Screen for Potentiators (AID 488982); also: potency is read from the fitted curve at half-maximal effect
# Method in brief: as §1
# [11] = target: D(1A) dopamine receptor (Homo sapiens) (UniProt P21728); experiment: HTS Assay for Allosteric Agonists of the Human D1 Dopamine Receptor: Primary Screen for Antagonists (AID 488983);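 also: calcium flux response to an EC80 dopamine challenge measured with no-wash dye; nearly all actives have a fitted effect of over 65% in size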; also: potency is read from the fitted curve at half-maximal effect
# Method in brief: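 Tetracycline-induced HEK293 T-REx cells expressing force-coupled D1 were plated overnight at 30 C, dye-loaded for calcium, and read kinetically. Compounds were pinned in, then an EC80 dopamine challenge followed after 180 s to reveal antagonism.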
# [12] = target: ATP-dependent 6-phosphofructokinase (Trypanosoma brucei brucei) (UniProt O15648); experiment: qHTS Assay to Find Inhibitors of T. brucei phosphofructokinase: hit validation (AID 492961);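 also: luminescence reports ADP formed as PFK phosphorylates fructose-6-phosphate with ATP; series mostly up to about 51 µM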
# Method in brief: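 Percent activity derived from corrected luminescence, normalized between 0x and 1x enzyme controls, then fitted to concentration-response curves. Conditions: 1.25 nM PFK, 0.1 mM ATP, 0.5 mM F6P, 45 min RT.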
# [13] = Validation screen for small molecules that induce genotoxicity in human embryonic kidney (HEK293T) cells expressing luciferase-tagged ELG1 (AID 493106)
# Method in brief: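 HEK293T cells expressing luciferase-tagged ELG1 were exposed to compound or DMSO vehicle for 16 hr at 37 °C, 5% CO2. Genotoxic stress raises ELG1 levels, so increased luciferase signal after ONE-Glo addition and 30 min at room temperature marks hits.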
# [14] = target: ATPase family AAA domain-containing protein 5 (Homo sapiens) (UniProt Q96QE3); experiment: Validation screen for small molecules that inhibit ELG1-dependent DNA repair in human embryonic kidney (HEK293T) cells expressing luciferase-tagged ELG1 (AID 493107);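 also: cells co-treated with the DNA-damaging agent 5-fluorouridine alongside compound; series mostly up to about 46 µM; inhibitors lower the ELG1-luciferase luminescence signal; nearly all actives have a fitted effect of over 70% in size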
# Chain of ATPase family AAA domain-containing protein 5 (Homo sapiens) (Q96QE3 whole entry, looked up, the tested form may be a part): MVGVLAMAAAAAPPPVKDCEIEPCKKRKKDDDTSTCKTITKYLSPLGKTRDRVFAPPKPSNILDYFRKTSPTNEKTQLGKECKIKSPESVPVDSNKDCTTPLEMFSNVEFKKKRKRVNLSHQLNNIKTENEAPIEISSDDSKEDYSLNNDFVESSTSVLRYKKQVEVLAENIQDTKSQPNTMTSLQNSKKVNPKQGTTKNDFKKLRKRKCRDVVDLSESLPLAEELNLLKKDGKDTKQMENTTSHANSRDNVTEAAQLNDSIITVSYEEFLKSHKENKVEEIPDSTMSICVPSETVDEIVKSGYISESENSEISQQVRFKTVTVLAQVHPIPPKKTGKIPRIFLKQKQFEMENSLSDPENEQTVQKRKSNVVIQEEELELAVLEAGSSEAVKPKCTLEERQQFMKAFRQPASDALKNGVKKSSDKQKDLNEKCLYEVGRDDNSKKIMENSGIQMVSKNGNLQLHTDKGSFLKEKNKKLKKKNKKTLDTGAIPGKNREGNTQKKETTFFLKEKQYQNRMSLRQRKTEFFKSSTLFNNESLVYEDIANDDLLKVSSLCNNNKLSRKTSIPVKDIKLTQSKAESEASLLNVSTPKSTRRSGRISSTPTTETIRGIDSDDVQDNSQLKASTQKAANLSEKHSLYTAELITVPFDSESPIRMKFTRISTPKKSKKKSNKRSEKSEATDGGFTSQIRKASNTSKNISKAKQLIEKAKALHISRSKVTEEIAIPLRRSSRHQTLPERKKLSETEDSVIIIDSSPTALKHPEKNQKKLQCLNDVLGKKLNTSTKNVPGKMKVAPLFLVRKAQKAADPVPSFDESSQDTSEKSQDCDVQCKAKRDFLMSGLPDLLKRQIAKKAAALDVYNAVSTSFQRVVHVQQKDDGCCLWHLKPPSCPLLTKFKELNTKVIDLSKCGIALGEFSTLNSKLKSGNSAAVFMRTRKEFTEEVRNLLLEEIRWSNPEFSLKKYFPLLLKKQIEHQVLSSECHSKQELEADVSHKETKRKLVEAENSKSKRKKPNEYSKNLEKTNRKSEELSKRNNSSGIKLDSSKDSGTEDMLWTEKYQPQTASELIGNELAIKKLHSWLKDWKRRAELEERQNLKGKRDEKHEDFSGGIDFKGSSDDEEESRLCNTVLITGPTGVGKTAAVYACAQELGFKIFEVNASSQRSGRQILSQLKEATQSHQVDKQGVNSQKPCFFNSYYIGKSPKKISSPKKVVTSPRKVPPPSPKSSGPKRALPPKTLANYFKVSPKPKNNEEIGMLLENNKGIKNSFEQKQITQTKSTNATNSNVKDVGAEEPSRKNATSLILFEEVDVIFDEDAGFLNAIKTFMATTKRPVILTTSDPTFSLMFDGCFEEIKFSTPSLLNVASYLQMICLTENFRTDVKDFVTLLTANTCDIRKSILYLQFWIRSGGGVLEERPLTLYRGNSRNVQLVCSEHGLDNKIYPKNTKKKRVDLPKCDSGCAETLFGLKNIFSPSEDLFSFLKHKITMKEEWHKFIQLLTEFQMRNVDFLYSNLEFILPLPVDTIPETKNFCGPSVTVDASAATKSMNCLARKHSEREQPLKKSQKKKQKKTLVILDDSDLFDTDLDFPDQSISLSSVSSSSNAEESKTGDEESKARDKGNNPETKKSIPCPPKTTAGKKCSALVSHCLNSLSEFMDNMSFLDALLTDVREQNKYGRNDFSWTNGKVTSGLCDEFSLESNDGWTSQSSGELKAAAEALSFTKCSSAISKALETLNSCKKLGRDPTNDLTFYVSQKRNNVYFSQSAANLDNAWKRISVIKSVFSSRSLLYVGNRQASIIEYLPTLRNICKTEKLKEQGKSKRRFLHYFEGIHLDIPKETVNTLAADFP
# Method in brief: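 HEK293T cells expressing luciferase-tagged ELG1 were co-treated with 5-fluorouridine and compound or DMSO for 16 hr at 37 °C, 5% CO2. Luciferase activity was then read with ONE-Glo after 30 min at room temperature; suppressed signal indicates blocked ELG1 function.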
# [15] = Nrf2 qHTS screen for inhibitors: Validation (AID 493153; active = well fitted inhibition curve with a large enough effect in the main read-out, with a control signal flat, not every such curve was filed as active; also: potency is read from the fitted curve at half-maximal effect); conditions: Potency: luciferase luminescence; viability change: measured here: cytotoxicity max response
# Method in brief: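 A549 cells carrying an ARE-driven firefly luciferase reporter, in 5% FBS OPTI-MEM, were treated with compounds in concentration-response for 18-24 h at 37°C. Viability was read by CellTiter-Fluor fluorescence, then Nrf2 activity by luciferase luminescence.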
# [16] = qHTS for Inhibitors of Cell Surface uPA Generation: Validation Assay (AID 493164);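 also: RAW 264.7 macrophage cells exposed to compound for 18 h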
# Method in brief: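 RAW 264.7, 4000 cells/well, o/n plating; cpd 7-pt 1:5 dilution 2.45 nM–38.3 uM final; 18 h, 37 C/5% CO2; ATP-Lite, 5 s luminescence exposure.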
# [17] = target: Galactokinase (Homo sapiens) (UniProt P51570); experiment: qHTS Validation Assay for Inhibitors of Human Galactokinase (GALK) (AID 493189)
# Method in brief: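 5 nM GALK / 100 uM galactose / 35 uM ATP, 20 mM HEPES pH8.0, 5 mM MgCl2, 60 mM NaCl, 1 mM DTT, 0.01% BSA (final). RT 1 h; Kinase-Glo Plus luminescence.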
# [18] = Validation screen for small molecules that induce DNA re-replication in SW480 colon adenocarcinoma cells (AID 504364)
# Method in brief: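 SW480 cells seeded at 250 per well were exposed to compound or DMSO for 48 hr at 37 C, 5% CO2, then stained with Hoechst for 40 min. DNA content per nucleus was imaged (405 nm ex, 500-530 nm em).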
# [19] = target: Thyrotropin-releasing hormone receptor (Homo sapiens) (UniProt P34981); experiment: qHTS for Small Molecule Agonists and Allosteric Enhancers of Human TRH Receptor: Validation Screen for Agonists (AID 493127;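 active = calcium activation more than 3 SD above the typical response in the agonist read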;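 also: intracellular calcium rise by fluo-8 fluorescence before TRH EC20 addition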); conditions: TRH receptor agonist cell assay; at 2 µM; stronger effect = higher value
# Method in brief: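 TRHR-expressing cells were plated overnight in serum-containing medium, then loaded with fluo-8 calcium dye at room temperature for 30 min–1.5 h. After a 10 s baseline, compound was pin-transferred and calcium fluorescence (ex 480/em 530) read kinetically for agonist response.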
SMILES,outcome [1],Potency [2],Potency [3],Potency [4],Potency [5],outcome [6],outcome [7],outcome [8],Potency [9],Potency [10],Potency [11],Potency [12],Potency [13],Potency [14],Potency [15],viability change [15] [%],outcome [16],Potency [17],Potency [18],activation [19]
CC(C)(Oc1ccc(C2CC2(Cl)Cl)cc1)C(=O)O (centres undefined),inactive,inactive,inactive,39.8 µM (active) and inactive,inactive,inactive,inactive,inactive,inactive,inactive,inactive,inactive,inactive,inactive,inactive,9.29,inactive,inactive,inactive,
COc1ccc2c(c1)c(CC(=O)O)c(C)n2C(=O)c1ccc(Cl)cc1,inactive,inactive,inactive,inactive,inactive,inactive,inactive,inactive,inactive,,inactive,,inactive,,,,inactive,inactive,inactive,
Cc1cn([C@H]2C[C@H](N=[N+]=[N-])[C@@H](CO)O2)c(=O)[nH]c1=O,inactive,inactive,inactive,inactive,inactive,inactive,,,inactive,inactive,inactive,inactive,,,inactive,8.03,inactive,,,
CCC1(c2ccccc2)C(=O)NCNC1=O,inactive,inactive,inactive,inactive,inactive,inactive,inactive,inactive,inactive,inactive,inactive,,,,inactive,0.001,inactive,inactive,inactive,
O=C(c1ccc(F)cc1)C1CCN(CCn2c(=O)[nH]c3ccccc3c2=O)CC1,inactive,inactive,inactive,inactive,inactive,inactive,inactive,inactive,inactive,inactive,5.62 µM (active),,inactive,,inactive,2.61,inactive,inactive,inactive,
CCCCc1oc2ccccc2c1C(=O)c1cc(I)c(OCCN(CC)CC)c(I)c1,inactive,inactive,inactive,inactive,44.7 µM (active),inactive,inactive,inactive,inactive,inactive,,,inactive,,inactive,8.23,,inactive,inactive,1.56% (inactive)
CC#C[C@]1(O)CC[C@H]2[C@@H]3CCC4=CC(=O)CCC4=C3[C@@H](c3ccc(N(C)C)cc3)C[C@@]21C,inactive,inactive,inactive,11.9 µM (active),25.1 µM (active),inactive,,,inactive,2.31 µM (active),inactive,inactive,inactive,,23.1 µM (active),-7.52,inactive,,,
CC(C)NCC(O)COc1ccc(CCOCC2CC2)cc1 (centres undefined),inactive,inactive,inactive,inactive,inactive,inactive,inactive,,inactive,inactive,inactive,,inactive,,inactive,-1.98,inactive,inactive,inactive,
COc1ccc2[nH]cc(CCNC(C)=O)c2c1,inactive,inactive,inactive,inactive,inactive,inactive,inactive,inactive,inactive,inactive,inactive,,inactive,,inactive,-12.9,inactive,inactive,inactive,-2.38% (inactive)
NC(CO)C(=O)NNCc1ccc(O)c(O)c1O (centres undefined),inactive,4.23 µM (active),inactive,31.6 µM (active),35.5 µM (active),inactive,,inactive,inactive,inactive,inactive,,inactive,,inactive,-7.62,inactive,inactive,inactive,
Clc1ccc2nsnc2c1NC1=NCCN1,inactive,inactive,inactive,inactive,inactive,inactive,,,inactive,inactive,inactive,inactive,inactive,,inactive,-2.06,inactive,,,
NC(=O)OCC(COC(N)=O)c1ccccc1,inactive,inactive,inactive,inactive,inactive,inactive,inactive,inactive,inactive,inactive,inactive,,inactive,inactive,inactive,2.5,inactive,inactive,inactive,0.5% (inactive)
C[C@](N)(Cc1ccc(O)c(O)c1)C(=O)O,inactive,3.77 µM (active),0.844 µM (active),1.89 µM (active),1.89 µM (active),inactive,inactive,,inactive,,inactive,inactive,inactive,,inactive,0.569,inactive,inactive,inactive,1.25% (inactive)
Cn1c(=O)c2[nH]cnc2n(C)c1=O,inactive,inactive,inactive,inactive,inactive,inactive,inactive,inactive,inactive,inactive,inactive,,,inactive,inactive,0.231,inactive,inactive,inactive,0.688% (inactive)
Clc1ccccc1C(c1ccccc1)(c1ccccc1)n1ccnc1,inactive,inactive,inactive,inactive,0.0084 µM (active),inactive,inactive,inactive,inactive,inactive,inactive,inactive,inactive,,,,inactive,inactive,inactive,-13.1% (inactive)
